# Data reported in article PMC7862700, “An all-to-all approach to the identification of sequence-specific readers for epigenetic DNA modifications on cytosine”.
# Tests used:
# Assay in all cases: DAPPL (digital affinity profiling via proximity ligation, sequencing); 10 mM Tris-HCl pH 7.5, 50 mM NaCl, 1 mM DTT, 4% glycerol, room temperature, 30 min; GST-TFs on glutathione beads, 16-mer random dsDNA library, 0.1% formaldehyde crosslink after washing; high values mean tight binding
# Conditions in all cases: protein: recombinant; tags: N-terminal GST; dsDNA, one strand shown
# [1] = biological target: T1, ERF (Homo sapiens, UniProt P50548 1-548)
# T1 sequence: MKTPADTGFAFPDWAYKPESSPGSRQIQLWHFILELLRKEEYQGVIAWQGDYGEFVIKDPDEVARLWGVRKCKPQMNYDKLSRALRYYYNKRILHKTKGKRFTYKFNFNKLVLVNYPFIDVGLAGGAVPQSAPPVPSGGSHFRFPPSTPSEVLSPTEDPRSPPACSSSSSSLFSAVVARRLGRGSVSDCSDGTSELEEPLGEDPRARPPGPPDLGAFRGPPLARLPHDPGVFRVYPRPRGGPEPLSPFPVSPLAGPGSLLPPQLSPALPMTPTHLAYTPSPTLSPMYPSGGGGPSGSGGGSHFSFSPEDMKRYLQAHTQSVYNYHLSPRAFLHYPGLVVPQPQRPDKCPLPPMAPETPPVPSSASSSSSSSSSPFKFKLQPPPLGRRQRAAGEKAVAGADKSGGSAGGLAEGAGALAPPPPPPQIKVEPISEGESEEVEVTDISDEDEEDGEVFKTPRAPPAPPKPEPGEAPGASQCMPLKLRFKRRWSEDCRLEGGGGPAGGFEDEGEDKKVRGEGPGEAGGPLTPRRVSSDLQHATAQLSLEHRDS
# Outline: (§1)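 Binding signal is each hexamer's read frequency for a factor divided by its frequency in the tag-only sample. The factors were GST-fused human transcription factors from yeast, captured on glutathione beads, DNA-barcoded and pooled with that sample. Pools were incubated with 200 nmole of a random double-stranded 16-mer DNA library in Tris/NaCl/DTT/glycerol buffer at room temperature for 30 min, then washed, crosslinked with 0.1% formaldehyde, proximity-ligated with BsaI/T4 ligase (1 h, 37 °C), PCR-amplified and sequenced on an Illumina NextSeq500.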
# [2] = biological target: T2, ETV3L (Homo sapiens, UniProt Q6ZN32 1-361)
# T2 sequence: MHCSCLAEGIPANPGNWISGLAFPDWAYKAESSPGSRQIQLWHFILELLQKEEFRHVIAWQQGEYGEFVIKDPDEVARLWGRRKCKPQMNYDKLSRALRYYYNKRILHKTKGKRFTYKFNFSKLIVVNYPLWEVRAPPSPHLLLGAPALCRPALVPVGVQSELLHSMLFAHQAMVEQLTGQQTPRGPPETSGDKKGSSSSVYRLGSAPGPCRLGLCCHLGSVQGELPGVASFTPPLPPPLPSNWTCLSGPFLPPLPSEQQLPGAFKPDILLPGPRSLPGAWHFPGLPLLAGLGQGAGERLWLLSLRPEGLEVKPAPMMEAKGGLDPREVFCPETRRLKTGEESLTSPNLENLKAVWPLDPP
# Outline: as §1
# [3] = biological target: T3, ETS2 (Homo sapiens, UniProt P15036 1-469)
# T3 sequence: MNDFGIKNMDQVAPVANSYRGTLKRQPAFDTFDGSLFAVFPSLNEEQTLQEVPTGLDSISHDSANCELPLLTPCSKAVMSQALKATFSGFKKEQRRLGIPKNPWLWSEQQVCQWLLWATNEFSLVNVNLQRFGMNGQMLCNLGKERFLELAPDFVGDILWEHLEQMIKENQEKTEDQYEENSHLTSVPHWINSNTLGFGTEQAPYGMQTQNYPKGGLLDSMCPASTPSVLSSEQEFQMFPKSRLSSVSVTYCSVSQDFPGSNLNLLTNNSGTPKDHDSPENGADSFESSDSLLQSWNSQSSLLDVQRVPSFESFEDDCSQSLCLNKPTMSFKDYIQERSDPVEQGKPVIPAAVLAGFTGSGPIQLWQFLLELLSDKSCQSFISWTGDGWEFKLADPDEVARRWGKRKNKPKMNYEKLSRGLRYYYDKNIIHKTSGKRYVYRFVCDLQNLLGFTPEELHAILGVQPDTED
# Outline: as §1
# [4] = biological target: T4, SPDEF (Homo sapiens, UniProt O95238 1-335)
# T4 sequence: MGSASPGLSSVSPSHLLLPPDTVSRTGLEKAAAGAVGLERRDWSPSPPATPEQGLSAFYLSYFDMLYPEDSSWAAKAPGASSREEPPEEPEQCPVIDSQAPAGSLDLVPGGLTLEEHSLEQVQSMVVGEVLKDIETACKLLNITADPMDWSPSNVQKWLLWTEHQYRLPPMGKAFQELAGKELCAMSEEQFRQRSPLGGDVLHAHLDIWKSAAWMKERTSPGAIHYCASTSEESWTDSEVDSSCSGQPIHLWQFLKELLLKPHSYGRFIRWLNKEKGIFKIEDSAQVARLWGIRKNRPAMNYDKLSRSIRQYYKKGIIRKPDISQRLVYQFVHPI
# Outline: as §1
# [5] = biological target: T5, ETV7 (Homo sapiens, UniProt Q9Y603 1-341)
# T5 sequence: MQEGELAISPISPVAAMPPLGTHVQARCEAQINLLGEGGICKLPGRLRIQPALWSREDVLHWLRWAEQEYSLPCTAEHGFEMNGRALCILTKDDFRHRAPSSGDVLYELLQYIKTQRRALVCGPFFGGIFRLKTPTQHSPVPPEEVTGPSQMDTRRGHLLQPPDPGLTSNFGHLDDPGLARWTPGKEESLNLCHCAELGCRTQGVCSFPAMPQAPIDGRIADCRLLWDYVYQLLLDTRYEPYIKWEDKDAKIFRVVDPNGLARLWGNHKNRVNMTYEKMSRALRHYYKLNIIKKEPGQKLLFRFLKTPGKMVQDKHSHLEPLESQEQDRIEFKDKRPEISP
# Outline: as §1
# [6] = biological target: T6, ELF5 (Homo sapiens, UniProt Q9UKW6-2 1-255)
# T6 sequence: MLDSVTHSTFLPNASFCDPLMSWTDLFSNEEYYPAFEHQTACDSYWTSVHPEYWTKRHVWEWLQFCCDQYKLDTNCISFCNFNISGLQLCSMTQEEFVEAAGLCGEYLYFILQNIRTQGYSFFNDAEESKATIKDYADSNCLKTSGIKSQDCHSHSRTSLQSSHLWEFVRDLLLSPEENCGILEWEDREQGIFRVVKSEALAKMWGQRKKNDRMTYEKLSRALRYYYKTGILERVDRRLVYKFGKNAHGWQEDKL
# Outline: as §1
# [7] = biological target: T7, ETV3 (Homo sapiens, UniProt P41162-2 1-143)
# T7 sequence: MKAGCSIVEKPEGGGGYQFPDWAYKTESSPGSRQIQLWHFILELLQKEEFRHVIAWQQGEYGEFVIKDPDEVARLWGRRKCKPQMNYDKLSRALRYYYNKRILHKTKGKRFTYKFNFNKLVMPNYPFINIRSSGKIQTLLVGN
# Outline: as §1
# [8] = biological target: ETV6 (Homo sapiens, UniProt P41212 1-452)
# Outline: as §1
# ETV6, sequence (P41212 whole entry): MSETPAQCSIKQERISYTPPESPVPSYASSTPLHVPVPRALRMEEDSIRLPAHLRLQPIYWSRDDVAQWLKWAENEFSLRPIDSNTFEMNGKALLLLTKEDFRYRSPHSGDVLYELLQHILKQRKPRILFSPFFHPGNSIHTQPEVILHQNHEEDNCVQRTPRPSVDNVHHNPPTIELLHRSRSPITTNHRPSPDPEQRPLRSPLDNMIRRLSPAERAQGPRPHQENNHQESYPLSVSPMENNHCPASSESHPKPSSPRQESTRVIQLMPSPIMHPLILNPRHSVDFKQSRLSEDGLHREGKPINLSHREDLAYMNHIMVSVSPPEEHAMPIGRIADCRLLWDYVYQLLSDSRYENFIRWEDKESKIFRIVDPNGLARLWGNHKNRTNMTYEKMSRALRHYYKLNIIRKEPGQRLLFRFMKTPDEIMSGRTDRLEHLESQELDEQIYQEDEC
Sequence,binding signal [1],binding signal [2],binding signal [3],binding signal [4],binding signal [5],binding signal [6],binding signal [7],binding signal [8]
TTCTGA,"1.16 fold enrichment (6-mer frequency, TF over GST control)","1.35 fold enrichment (6-mer frequency, TF over GST control)","1.43 fold enrichment (6-mer frequency, TF over GST control)","1.38 fold enrichment (6-mer frequency, TF over GST control)","1.19 fold enrichment (6-mer frequency, TF over GST control)","1.26 fold enrichment (6-mer frequency, TF over GST control)","1.37 fold enrichment (6-mer frequency, TF over GST control)","1.3 fold enrichment (6-mer frequency, TF over GST control)"
AATAGT,"1.21 fold enrichment (6-mer frequency, TF over GST control)","1.25 fold enrichment (6-mer frequency, TF over GST control)","1.13 fold enrichment (6-mer frequency, TF over GST control)","1.06 fold enrichment (6-mer frequency, TF over GST control)","1.18 fold enrichment (6-mer frequency, TF over GST control)","1.18 fold enrichment (6-mer frequency, TF over GST control)","1.3 fold enrichment (6-mer frequency, TF over GST control)","1.34 fold enrichment (6-mer frequency, TF over GST control)"
CTCCTA,"1.49 fold enrichment (6-mer frequency, TF over GST control)","1.36 fold enrichment (6-mer frequency, TF over GST control)","1.32 fold enrichment (6-mer frequency, TF over GST control)","1.34 fold enrichment (6-mer frequency, TF over GST control)","1.37 fold enrichment (6-mer frequency, TF over GST control)","1.41 fold enrichment (6-mer frequency, TF over GST control)","1.23 fold enrichment (6-mer frequency, TF over GST control)","1.29 fold enrichment (6-mer frequency, TF over GST control)"
TGGCTT,"1.27 fold enrichment (6-mer frequency, TF over GST control)","1.17 fold enrichment (6-mer frequency, TF over GST control)","1.26 fold enrichment (6-mer frequency, TF over GST control)","1.11 fold enrichment (6-mer frequency, TF over GST control)","1.31 fold enrichment (6-mer frequency, TF over GST control)","1.18 fold enrichment (6-mer frequency, TF over GST control)","1.18 fold enrichment (6-mer frequency, TF over GST control)","1.29 fold enrichment (6-mer frequency, TF over GST control)"
TCAACC,"1.3 fold enrichment (6-mer frequency, TF over GST control)","1.24 fold enrichment (6-mer frequency, TF over GST control)","1.22 fold enrichment (6-mer frequency, TF over GST control)","1.2 fold enrichment (6-mer frequency, TF over GST control)","1.07 fold enrichment (6-mer frequency, TF over GST control)","1.07 fold enrichment (6-mer frequency, TF over GST control)","1.16 fold enrichment (6-mer frequency, TF over GST control)","1.22 fold enrichment (6-mer frequency, TF over GST control)"
GCTCCC,"1.29 fold enrichment (6-mer frequency, TF over GST control)","1.27 fold enrichment (6-mer frequency, TF over GST control)","1.35 fold enrichment (6-mer frequency, TF over GST control)","1.47 fold enrichment (6-mer frequency, TF over GST control)","1.31 fold enrichment (6-mer frequency, TF over GST control)","1.33 fold enrichment (6-mer frequency, TF over GST control)","1.21 fold enrichment (6-mer frequency, TF over GST control)","1.25 fold enrichment (6-mer frequency, TF over GST control)"
TCCCTA,"1.43 fold enrichment (6-mer frequency, TF over GST control)","1.39 fold enrichment (6-mer frequency, TF over GST control)","1.32 fold enrichment (6-mer frequency, TF over GST control)","1.4 fold enrichment (6-mer frequency, TF over GST control)","1.16 fold enrichment (6-mer frequency, TF over GST control)","1.67 fold enrichment (6-mer frequency, TF over GST control)","1.38 fold enrichment (6-mer frequency, TF over GST control)","1.17 fold enrichment (6-mer frequency, TF over GST control)"
